Drawing on PubChem BioAssay, this text covers z-score for 16 compounds.

Assay [1] in a line: survival rescue of mitochondrial mutant cells in low glucose, primary screen, MELAS cybrids, Rieske KO mouse fibroblasts, CellTiter-Glo (AID 1508586).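 Note: test concentration not given here; z relative to plate mean and SD of compound and empty wells.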
Assay [2] in a line: viability rescue of complex I mutant cybrids, primary screen, cell-based, galactose medium, ATP luminescence (AID 1645843;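 active = z-score of at least 1.8 in each of two replicates, scored against plate mean and spread of sample wells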;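 note: positive z means more ATP and so rescue of galactose-driven cybrid death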). Particulars: complex I mutant cybrid cells, 72 h, stronger effect = higher value.
Setting [3] is: MELAS cybrid survival, CellTiter-Glo 48 h, stronger effect = higher value.
[4] abbreviates: Rieske KO mouse fibroblast survival, CellTiter-Glo 72 h.

Active and inactive are the calls of the source.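 Rule for the calls, unless noted: active = mean z-score across replicates of 1.96 or higher in either the MELAS or the Rieske mutant cell line; inactive = the rest.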

As for `Cc1noc(C)c1CC(=O)N1CCc2c(c(C(=O)N3CCOCC3)nn2CCCc2ccccc2)C1`, the values for the z-score in assay [1] (setting [3]), in assay [1] (setting [4]) and in assay [2] were 0.975 (inactive), -0.571 and -0.895 (inactive), respectively.

For `CN(C)CCCNC(=O)[C@@H]1C[C@H](CN2CCOCC2)CN(Cc2ccc3ccccc3c2)C1`, the z-score in assay [1] (setting [3]) is -0.234 (inactive); in assay [1] (setting [4]), -0.142; in assay [2], 0.05 (inactive).

Consider `Cn1nc(C(=O)N2CCCCC2)c2c1CCC(NCC1(c3ccccc3)CCOCC1)C2` (stereo not drawn), for which the results for the z-score in assay [1] (setting [3]), in assay [1] (setting [4]) and in assay [2] were 0.135 (inactive), 0.153 and -0.59 (inactive), respectively.

As to `CN(C)C(=O)c1nn(Cc2ccccc2)c2c1CN(C(=O)C1CC(=O)Nc3ccccc31)CC2` (stereo not drawn), the z-score is -0.404 (inactive) in assay [1] (setting [3]), -0.253 in assay [1] (setting [4]) and 0.725 (inactive) in assay [2].

With `CN(C)c1ccc(/C=C/CN2CC(=O)N(CCCN3CCCC3=O)CC(O)C2)cc1` (stereo not drawn), the z-score in assay [1] (setting [3]) is -0.11 (inactive); in assay [1] (setting [4]) it was -0.286; in assay [2], 0.35 (inactive).

In the case of `NCCCC[C@@H]1NC(=O)[C@@H]2C[C@H](NCc3nc(-c4ccccc4)cs3)CN2C1=O`, the z-score in assay [1] (setting [3]) is -0.0314 (inactive); in assay [1] (setting [4]), 0.0831; in assay [2] it was -0.77 (inactive).

Regarding `CC(C)[C@@H]1NC(=O)[C@@H]2C[C@H](NC(=O)c3cc(C(C)(C)C)nn3C)CN2C1=O`, the z-score in assay [1] (setting [3]) was 0.0639 (inactive); in assay [1] (setting [4]) it was 0.0296; in assay [2], -0.355 (inactive).

In the case of `COC1CN(Cc2cn(C)c3ccccc23)CC(=O)N(Cc2ccccc2)C1` (stereo not drawn), the z-score was -0.128 (inactive) in assay [1] (setting [3]), -0.0158 in assay [1] (setting [4]) and 0.47 (inactive) in assay [2].

As for `CCN1C(=O)N(CCc2ccccc2)C2(CCN(Cc3cnn(-c4ccccc4OC)c3)CC2)C1=O`, the z-score in assay [1] (setting [3]) was 0.108 (inactive); in assay [1] (setting [4]), 0.254; in assay [2] it was -0.37 (inactive).

With `Cn1ccnc1CN1C[C@@H](CN2CCOCC2)C[C@@H](C(=O)N2CCCC2)C1`, the z-score in assay [1] (setting [3]) is 0.188 (inactive); in assay [1] (setting [4]) it was 0.125; in assay [2] it was -0.64 (inactive).

Turning to `COc1cc(CN2CCc3c(c(C(=O)NCCCN4CCOCC4)nn3C)C2)cc2c1OCO2`, the z-score is 0.109 (inactive) in assay [1] (setting [3]), -0.162 in assay [1] (setting [4]) and -0.765 (inactive) in assay [2].

For `CN1CCCC1CCNC(=O)[C@H]1CNC[C@@H](COc2cccc(F)c2)C1` (stereo partly drawn), the results for the z-score in assay [1] (setting [3]), in assay [1] (setting [4]) and in assay [2] were -0.0942 (inactive), 0.269 and 1.83 (inactive), respectively.

In the case of `Cc1ccc2c(-c3cc4c(n(CC5CC5)c3=O)CCN(C(=O)c3ccc5c(c3)OCO5)C4)cccc2n1`, the z-score in assay [1] (setting [3]) was 2.47 (active); in assay [1] (setting [4]), 3.71; in assay [2], -0.54 (inactive).

As for `C[C@H]1NC(=O)[C@@H]2C[C@H](NC(=O)c3cnn(-c4ccccc4)c3C(F)(F)F)CN2C1=O`, the z-score in assay [1] (setting [3]) is 0.896 (inactive); in assay [1] (setting [4]), -0.434; in assay [2] it was -1.26 (inactive).

In the case of `COc1ccc(CN2C[C@@H](CN3CCOCC3)C[C@@H](C(=O)NCC(C)C)C2)cc1OC`, the z-score was 0.036 (inactive) in assay [1] (setting [3]), -0.053 in assay [1] (setting [4]) and 0.1 (inactive) in assay [2].

Consider `Cc1cc(-c2cc3c(n(C)c2=O)CCN(Cc2ccc(Sc4nncn4C)o2)C3)ccc1F`, for which the z-score was -0.56 (inactive) in assay [1] (setting [3]), -0.369 in assay [1] (setting [4]) and 0.445 (inactive) in assay [2].
